# About 2,100 (0.66%) of roughly 320,000 compounds were called active. Another 53% or so got no clear call; they are omitted. The call rests on the fitted dose curve; in most records, active means well fitted inhibition curve with a large enough effect in the signal ratio, with a control signal flat (not every such curve was filed as active); inconclusive means small, poorly fitted or top-dose-only effect, or effect the other way, or a change in a side signal; inactive means flat fitted curve, though single readings scatter; the % refers to the signal ratio. The sample as a whole holds a higher share of actives than the screen did.
# Assay: qHTS Assay for Lipid Storage Modulators in Drosophila S3 Cells;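 on cell number change: cells counted by Cell Tracker Red CMTPX staining in the red channel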; on lipid storage change, negative = inhibition: on the % scale 0 is the no-effect control and ±100 the full control effect
# Conditions: BODIPY lipid droplet fluorescence, 18-24 h, cells fed with added oleic acid; cell number change: measured here: cell count max response; series mostly up to 46.1 µM; lipid storage change, negative = inhibition: at the top concentration
# In short: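 Drosophila S3 cells got compounds at several concentrations plus oleic acid (400 uM solution). Laser-scanning cytometry with 488 nm excitation read lipid droplets at 500-530 nm and cells at 575-640 nm. Percent activity was relative to 20 uM Triacsin C.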
# Potency means the concentration at half of the fitted maximal effect.
SMILES,"lipid storage change, negative = inhibition",cell number change,outcome,Potency
Cc1ccc(NC(=O)CSc2ccc3nnc(-c4cccnc4)n3n2)cc1,-24.5% (inactive),-9.27%,,
CSc1nnc(N2C(=O)C(O)=C(C(=O)c3ccco3)C2c2ccc(F)cc2)s1 (stereo not drawn),,-4.48%,inactive,
CN1CCN(c2ccc(CNS(=O)(=O)Cc3ccc(Cl)cc3)cc2)CC1,-7.74% (inactive),-12.5%,,
Cc1cc(C(F)(F)F)nn1CC(=O)NCc1cccs1,20.9% (inactive),3.66%,,
COc1ccc(CCNC(=O)CSc2c[nH]c3ccccc23)cc1OC,,5.06%,inactive,
COc1ccc(NC(=O)C2CCCCN2N)cc1OC (stereo not drawn),-0.29% (inactive),-2.19%,,
COc1ccc(C)cc1NS(=O)(=O)c1ccc2c(c1)N(C(C)=O)CCO2,,6.45%,inactive,
CCN=C1S/C(=C\c2ccc(Sc3ccc(Cl)cc3)o2)C(=O)N1CC,21.1% (inactive),-1.66%,,
O=C(COc1ccccc1)NC(NC(=S)Nc1ccccc1C(=O)O)C(Cl)(Cl)Cl (stereo not drawn),0.637% (inactive),-4.52%,,
CC(=O)c1ccc(NC(=O)c2ccc(CSc3ccccc3)o2)cc1,15.1% (inactive),3.7%,,
CCCCn1nc2cc(C(=O)N[C@H](C)C3CCCCC3)ccc2c1OCC,,-12%,inactive,
C[C@H](NC(=O)C1CCN(S(=O)(=O)c2ccccc2)CC1)C(=O)NCc1ccc(F)cc1,,,inactive,
CN(C)CCCN(C(=O)COc1ccccc1)c1nc2ccc(F)cc2s1,-6.61% (inactive),-15.9%,,
Oc1ccccc1N1CCN(c2ncnc3scc(-c4ccccc4)c23)CC1,,-12.6%,,0.92 µM (active)
CCCOc1ccc(N2C(=O)C3ON(c4ccccc4)C(CCC)C3C2=O)cc1 (stereo not drawn),,10.7%,,18.4 µM (active)
CC(C)N(C(=O)Cn1c(-c2ccccc2Cl)nc2ccccc21)c1ccccc1,-6.38% (inactive),-7.06%,,
Cc1ccc(C(=O)C[n+]2cc(Br)cc(Br)c2)cc1[N+](=O)[O-],6.01% (inactive),11.3%,,
Cc1ccc(C2=NCCn3c2c2ccc([N+](=O)[O-])cc2[n+]3[O-])cc1,,-25.9%,,0.58 µM (active)
COc1ccc(-c2noc(CSc3nc4ccccc4c(=O)n3-c3ccc(C)cc3)n2)cc1,-0.476% (inactive),13.3%,,
Cc1ccccc1NS(=O)(=O)c1ccc(OCC(=O)NCc2ccccn2)cc1,5.38% (inactive),6.59%,,
CCN1C(=O)/C(=C\c2ccc(-c3cccc(C(=O)OC)c3)o2)SC1=Nc1ccc(C(=O)O)cc1,,-21.2%,,6.51 µM (active)
CCCCCCCCCCOC(=O)c1csc2nnsc12,2.92% (inactive),6.22%,,

SMILES,"lipid storage change, negative = inhibition",cell number change,outcome,Potency
Cc1nc(-c2ccc(S(=O)(=O)N3CCOCC3)cc2)cs1,4.04% (inactive),,,
COc1ccccc1NC(=O)NN1CCCCC1,,17.6%,,0.58 µM (active)
CCC(=O)NC(=S)Nc1ccc(NC(=O)c2ccc(Br)o2)cc1,-15.2% [at 9.22 µM] (inactive),-10.2%,,
C[C@@H]1CCC(=O)N(C[C@@H](C)CSc2ccccc2)CC1,,11.7%,inactive,
Cc1sc(NC(=O)c2ccco2)c(C(c2cccnc2)N2CCN(CCO)CC2)c1C (stereo not drawn),-3.36% (inactive),-13.8%,,
CN(c1ccccc1)S(=O)(=O)c1cccc(NC(=O)CSc2nnc(C3CC3)n2C)c1,,4.1%,,23.1 µM (active)
CCCCN1C(=S)NC[C@@H]1Cc1cccc2ccccc12,15.5% (inactive),2.45%,,
O=C(NCCc1ccc(Cl)cc1)c1ccc2c(c1)OCO2,-3.03% (inactive),,,
COc1ccc(NC(=O)CC(NCCc2ccccc2)C(=O)O)c(OC)c1 (stereo not drawn),-5.38% (inactive),2.02%,,
COc1ccc(C(=O)CSc2nnc(CNC(=O)c3ccccc3F)n2C)cc1OC,-9.91% (inactive),0.87%,,
CCN(CC)C(=O)C(Oc1ccc(S(=O)(=O)N2CCCC2)cc1[N+](=O)[O-])c1ccccc1 (stereo not drawn),,3.42%,inactive,
Cc1csc(NC(=O)CSc2nc3ccccc3c3c2CCCC3)n1,-3.82% (inactive),1.26%,,
CN1CCC(NC(=O)Nc2ccc(Br)cc2)CC1,-16.8% (inactive),-12.5%,,
COc1ccc(-n2nc3c(c2NC(=O)CBr)CSC3)cc1,-5.01% (inactive),13.3%,,
C=CCn1c(CNC(=O)c2ccccc2F)nnc1SCC(=O)NC(C)c1ccccc1 (stereo not drawn),9.08% (inactive),1.35%,,
CN1C(=O)c2cccc(NC(=O)CCc3ccccc3)c2C1=O,-11.3% (inactive),-9.83%,,
O=C(CSc1ncnc2sccc12)Nc1ccc(S(=O)(=O)N2CCOCC2)cc1,,4.37%,,14.6 µM (active)
Cc1cc(C)cc(OC(=O)COc2ccccc2C)c1,,16.2%,inactive,
CCC(C)(C)n1nnnc1C(c1cc2cc(C)cc(C)c2[nH]c1=O)N1CCCC1 (stereo not drawn),8.01% (inactive),6.4%,,
CN1CCC(N(C)C(=S)NC(=O)C23CC4CC(CC(C4)C2)C3)CC1,-6.23% (inactive),-1.68%,,
Cc1cc(C)nc(N2CCN(C(=O)CCC(=O)Nc3nnc(C(C)C)s3)CC2)n1,0.665% (inactive),0.873%,,
O=c1ncn(-c2ccccc2C(F)(F)F)c2ncccc12,14.1% (inactive),-1.22%,,

SMILES,"lipid storage change, negative = inhibition",cell number change,outcome,Potency
CCOC(=O)Cc1csc(SCC(=O)NC(C)C23CC4CC(CC(C4)C2)C3)n1 (stereo not drawn),,5.41%,,1.64 µM (active)
COCCCN(C(=O)c1ccccc1)c1nc(-c2ccc(OC)cc2)cs1,,5.82%,,9.2 µM (active)
Cc1ccc(NC(=O)CN2CCN(Cc3ccccc3)CC2)cc1,,,inactive,
Cc1ccc(S(=O)(=O)NNC2=NS(=O)(=O)c3ccccc32)c(C)c1,,-0.377%,inactive,
CCn1cc([N+](=O)[O-])c(C(=O)Nc2nc(-c3ccc(C)cc3)c(C)s2)n1,,18.4%,,4.61 µM (active)
COc1cc(/C=C/c2noc(-c3ccccc3O)n2)ccc1OC(C)=O,-1.96% (inactive),8.42%,,
COc1ccc(OCc2nnc(SCC(=O)NC3CC3)n2C)cc1,16.1% (inactive),16.2%,,
CC(=O)NC(c1ccccc1)c1c(O)ccc2ccccc12 (stereo not drawn),-3.87% (inactive),0.433%,,
O=C1C(NS(=O)(=O)c2cccs2)=C(N2CCOCC2)C(=O)c2ccccc21,-8.94% (inactive),-7.78%,,
Nc1ccccc1C(=O)NNc1c2ccccc2nc2ccccc12,-6.09% (inactive),-7.95%,,
Clc1ccccc1C1CC(c2ccccc2)=Nc2ccccc2N1 (stereo not drawn),-0.673% (inactive),-20.8%,,
CCOC(=O)N1CCN(S(=O)(=O)N2CCCC(C(=O)NCCc3ccc(OCC)c(OCC)c3)C2)CC1 (stereo not drawn),,,,4.61 µM (active)
COC(=O)COc1ccc(S(=O)(=O)Nc2ccc(C(N)=O)cc2)cc1,-14.2% (inactive),10.2%,,
CC(=O)NCCc1nc2ccccc2n1CCOc1ccccc1,,18.1%,inactive,
CSc1nnc(C(C)c2ncc(C(F)(F)F)cc2Cl)n1C (stereo not drawn),10.3% (inactive),29.4%,,
CCOC(=O)CSc1nnc(-c2ccc3ncccc3c2)n1C,19.8% (inactive),-5.02%,,
CC(C)(C)c1ccc(OCCC(=O)OCC(=O)Nc2cccnc2Cl)cc1,-4.76% (inactive),-11.9%,,
Cc1oc(/N=C/c2ccccc2O)c(C#N)c1C,,-11.3%,inactive,
O=C(c1ccc(NS(=O)(=O)c2cccc([N+](=O)[O-])c2)cc1)N1CCCCCC1,18.1% (inactive),-11.1%,,
Cc1ccc(NC(=O)c2cccc(C(F)(F)F)c2)cc1NC(=O)c1[nH]cnc1C(N)=O,,-5.2%,,0.517 µM (active)
Cc1ccc2nc(SCC(=O)Nc3cc(C)on3)nc(=O)n2c1,-10.5% [at 0.0737 µM] (inactive),23.9%,,
O=C(CCN1C(=O)/C(=C/c2ccccc2)SC1=S)Nc1ccccn1,21% (inactive),-0.917%,,

SMILES,"lipid storage change, negative = inhibition",cell number change,outcome,Potency
C[C@@H]1CC[C@H](O)/C=C/C(=O)O[C@H](C)CC[C@H](O)/C=C/C(=O)O1,,-1.52%,,5.8 µM (active)
Cc1ccc(C(=O)N2CCN(Cc3ccccc3)CC2)o1,,15.9%,inactive,
Cc1ccccc1-n1c(SCC(=O)N2CCOCC2)nc(O)c(Cc2ccccc2)c1=O,,15.6%,inactive,
COc1cccc(-c2cc(C(=O)N3CCN(Cc4ccc5c(c4)OCO5)CC3)on2)c1,7.57% (inactive),17%,,
COc1cccc(CNC(=O)COc2cc3c(c4oc(=O)cc(C)c24)CCC(C)(C)O3)c1,,-18.8%,,1.3 µM (active)
CCOc1ccc(CCNC(=O)c2ccc3ccccc3n2)cc1OCC,,-6.07%,,8.2 µM (active)
CC(=O)c1ccc(NC(=O)CSc2ccc3nnc(-c4cccnc4)n3n2)cc1,3.23% (inactive),1.01%,,
CC1=NOC(=O)/C1=C/c1ccc(N(C)C)cc1,-7.07% (inactive),-16.6%,,
O=C(Nc1ccccc1O)c1nc(Cl)ccc1Cl,-0.501% (inactive),9.99%,,
O=S(=O)(NCCc1ccccn1)c1ccc(-c2ccccn2)s1,5.79% (inactive),-6.49%,,
CC(C)(C)CNC(=O)[C@]1(C)CCC[C@@]2(C)C3CC[C@@]4(C)C[C@]3(CCC21)CC4=O (stereo partly drawn),7.09% (inactive),-13.8%,,
C[C@H]1CC[C@@]2(O[C@@H](CCO)C[C@@H](O)[C@@H]2O)O1,-0.85% (inactive),10.3%,,
O=C(O)CC(Cc1ccc(Br)cc1)C(=O)O (stereo not drawn),26.3% (inactive),-24.7%,,
CC1(C)C2CCC1(CS(=O)(=O)Nc1ccccc1)C(=O)C2 (stereo not drawn),-21.6% (inactive),-22.6%,,
CCC(C(=O)NC1CCCCC1)N(Cc1cccs1)C(=O)c1snc(C(N)=O)c1N (stereo not drawn),23.1% (inactive),,,
COc1ccc(C2CC(c3ccccc3)=NN2C(=O)COC(=O)CNC(=O)c2ccccc2)cc1 (stereo not drawn),,17%,,14.6 µM (active)
Cc1cccc(/C=C2\Sc3ccc(C(=O)N4CCC(C)CC4)cc3N(C)C2=O)c1,,,inactive,
Cc1c2ccccc2nc2c(F)c(NCCO)c(F)c(F)c12,,-2.87%,inactive,
O=C(CSc1nc2ccc([N+](=O)[O-])cc2[nH]1)NC1CCCC1,4.94% (inactive),16%,,
N=c1c(C(=O)NCc2ccco2)cc2c(=O)n3ccccc3nc2n1C1CCCC1,,10.3%,,0.651 µM (active)
Cc1ccc2nc(/C(C#N)=C/c3ccccc3C(=O)O)[nH]c2c1,,,inactive,
O=C(Nc1ccc(Cl)c(S(=O)(=O)N2CCCCC2)c1)c1ccco1,,11.9%,,0.291 µM (active)
